The record followed here is PubChem BioAssay AID489025 (Southern Research Specialized Biocontainment Screening …, 2010).

Hit rate of the full screen: of about 2,300 compounds, about 790 (34%) were called active. The rule behind the calls is not given here. Some of the results follow. Entries with a potency or affinity are not part of this list.

A short description of this experiment: THP-1 cell cytotoxicity, dose response, cytotoxicity control for non-replicating M. tuberculosis project (AID 489025). The note with it: THP-1 cell viability; series mostly up to 40 µM; viability: at the top concentration.
In general, viability refers to a read-out of living cells in per cent, often relative to untreated cells. As for `CC(=O)c1ccc(OCC(=O)Nc2ccc3c(c2)CCC3)cc1`, the “viability” value was 90.6% (inactive).
Regarding `Cc1nnc(N/N=C/c2ccc(-c3ccc(Br)cc3)o2)n1N`, the “viability” value is 104% (inactive).
Next, `CC(=O)N(c1nnc(-c2ccc(C)cc2)s1)C1CCCC1`: 99.3% (inactive); `O=C(c1ccccc1[N+](=O)[O-])N1N=C(c2ccccc2)CC1(O)C(F)(F)F` (configuration not stated): 85.2% (inactive).
Under `CC1=NN(C(=O)CCCc2ccccc2)C(O)(C(F)(F)F)C1` (configuration not stated) stands 103% (inactive); under `CC1=NN(C(=O)c2cc(C)nn2C)C(O)(C(F)(F)F)C1` (configuration not stated), 112% (inactive); under `CC1=NN(C(=O)c2csc(C(C)C)c2)C(O)(C(F)(F)F)C1` (configuration not stated), 109% (inactive).
In the case of `CCOC(=O)C1=C(C)NC(=O)NC1c1ccc(-c2ccc(F)cc2)o1` (configuration not stated), the “viability” value was 100% (inactive).
Next, `COc1cccc(-c2nc(C=O)cs2)c1`: 99.6% (inactive).
Consider `CCOC(=O)c1cc(-c2cccc([N+](=O)[O-])c2)on1`, for which the “viability” value was 95.3% (inactive).
Turning to `CC(NC(=O)c1cccc(F)c1)C1CC2CCC1C2` (configuration not stated), the “viability” value was 93.8% (inactive).
Under `COc1ccc(CNC(=O)COC(=O)C2CC3C=CC2C3)cc1` (configuration not stated) stands 114% (inactive); under `CCCCNC(=O)Nc1nnc(-c2ccc(Cl)cc2)o1`, 89.7% (inactive).
With `O=C(CCN1CCC(c2cccs2)=N1)c1cccs1`, the “viability” value was 91.7% (inactive).
Next, `O=c1ccn(-c2ccccc2)[nH]1`: 120% (inactive); `COC(=O)c1ccc(CO/N=C/c2ccc(OC)cc2)o1`: 117% (inactive); `CCOC(=O)c1c(-c2ccc(C)o2)csc1NC(=O)CN1CCCCC1`: 76.7% (inactive).
Next, `Cc1ccc(C(=O)COC(=O)CCc2ccc(S(=O)(=O)N3CCCCC3)cc2)cc1`: 130% (inactive); `Cc1ccc(OCC(=O)N2CCCc3ccccc32)cc1`: 76% (inactive).
For the compound `COc1cc2c(cc1OC)CN(CCC(=O)c1ccc(Br)cc1)CC2`, the “viability” value was 94.5% (inactive).
`COc1ccc(C(O)CNc2ccc(C)cc2)cc1` (configuration not stated): the “viability” value is 86.4% (inactive).
As to `CC(C)Oc1ccc(CNC(=O)Oc2ccccc2)cc1`, the “viability” value is 112% (inactive).
On to `COc1ccc(C(=O)CCNc2ccc(F)cc2)cc1`, for which the “viability” value is 94.5% (inactive).
`COc1ccc(C(C)NC(=O)CCc2ccccc2)cc1` (configuration not stated): the “viability” value is 105% (inactive).
Next, `COc1ccc(OC(=O)C(C)N2C(=O)c3ccccc3C2=O)cc1` (configuration not stated): 123% (inactive); `CN(C)Cc1ccccc1Sc1ccccc1Br`: 93% (inactive); `COC(=O)COc1ccc2c(-c3ccc(OC)cc3)cc(=O)oc2c1`: 106% (inactive).
For the compound `CCOc1ccc2nc(/N=C/c3nc(-c4ccccc4)oc3O)sc2c1`, the “viability” value is 113% (inactive).
As to `CCOCC(=O)Nc1nc2ccc(C)cc2s1`, the “viability” value is 103% (inactive).
Under `O=C(NNc1nc2cc3c(cc2s1)OCCO3)c1ccccc1` stands 94.1% (inactive); under `O=C(Nc1nccs1)c1ccccn1`, 103% (inactive).
Next, `Cc1ccc(C)c(-c2csc(NC(=O)c3cnccn3)n2)c1`: 98.3% (inactive); `Cc1nc2ccc(OC(=O)c3ccccc3)cc2s1`: 126% (inactive).
Under `O=C(Nc1c(F)cc(F)cc1Br)c1cc(-c2ccccc2)on1` stands 110% (inactive); under `O=C(CCN1CCC(c2ccccc2)C1)c1ccccc1` (configuration not stated), 82.5% (inactive); under `O=C(CNC(=O)c1ccccc1F)OCc1csc(-c2ccccc2)n1`, 117% (inactive).
Take `O=C(NCc1ccc2c(c1)OCO2)c1ccc(Cl)s1`: the “viability” value is 98.2% (inactive).
Under `C=CCc1ccc2oc(C(=O)OCC)cc(=O)c2c1O` stands 125% (inactive).
Turning to `CCc1ccc(C(C)NC(=O)C2CCCO2)cc1` (configuration not stated), the “viability” value is 106% (inactive).
Under `CC1=CC(=O)NP(=O)(Oc2ccc3ccccc3c2)N1` (configuration not stated) stands 107% (inactive); under `Cc1nc2ccc(NC(=O)COc3cccc(F)c3)cc2s1`, 101% (inactive).
Next, `O=C(NNc1nc2ccccc2s1)c1ccc(F)cc1`: 78% (inactive); `COc1cc(/C=C2/C(=O)NN(c3cccc(C)c3)C2=O)ccc1OC(=O)c1ccco1`: 101% (inactive).
Take `COc1cc(NC(=O)C/C(C)=N/NC(=O)c2cccs2)c(OC)cc1Cl`: the “viability” value is 77.3% (inactive).
As for `Cc1cccc2nc(CSc3nc4cc([N+](=O)[O-])ccc4s3)cn12`, the “viability” value was 117% (inactive).
With `O=C(O)c1ccc(NCc2ccc(Br)cc2)cc1`, the “viability” value is 115% (inactive).
Under `CCCOC(=O)c1cc(-c2ccc(C=O)o2)ccc1Cl` stands 100% (inactive).
Next, `O=C(CN1CCOCC1)N/N=C/c1ccc(-c2ccc(Br)cc2)o1`: 113% (inactive); `COC(=O)c1cc(-c2ccc(OC)cc2)on1`: 105% (inactive).
Next, `CCOC(=O)c1c(-c2ccccc2)csc1NC(=O)CCN1CCOCC1`: 78.9% (inactive); `CCOC(=O)c1sc(NC(=O)CCN2CCOCC2)c(C(=O)OCC)c1C`: 96.3% (inactive).
For the compound `CCOC(=O)CNC(=O)N1c2ccccc2Sc2ccccc21`, the “viability” value is 94.3% (inactive).
`CCOC(=O)Nc1cccc(OCC(=O)Nc2ccc(OC)cc2OC)c1`: the “viability” value was 111% (inactive).
Next, `COc1cc(/C=N/Nc2ccc(Cl)c(C(=O)O)c2)ccc1OC(=O)c1ccco1`: 102% (inactive).
As to `CC(C)CSc1nnc2c3ccccc3n(C)c2n1`, the “viability” value is 97% (inactive).
Take `Cc1ccc(/C(O)=C/c2nc3ccccc3oc2=O)cc1`: the “viability” value was 81.1% (inactive).
As to `COc1ccc(C(=O)COC(=O)c2ccc(Cl)nc2)c(OC)c1`, the “viability” value was 113% (inactive).
Next, `O=C1CC(N2CCN(c3ccc(F)cc3)CC2)C(=O)N1Cc1ccccc1` (configuration not stated): 113% (inactive); `O=C(NNc1c(F)c(F)cc(F)c1F)c1cc2ccccc2oc1=O`: 83.4% (inactive); `Nc1ccc2cc(Br)ccc2c1`: 105% (inactive).
As for `O=C(OCC(=O)N1CCCc2ccccc21)c1ccc(S(=O)(=O)C(F)F)cc1`, the “viability” value was 113% (inactive).
Under `O=C(C1CCN(C2CC(=O)N(Cc3ccccc3)C2=O)CC1)N1CCCCCC1` (configuration not stated) stands 103% (inactive); under `Cc1cccc(OC(=O)c2ccc3nccnc3c2)c1`, 101% (inactive).
Regarding `CCOC(=O)C1(CC2CCCCO2)CCN(Cc2nccn2-c2ccc(OC)cc2)CC1` (configuration not stated), the “viability” value is 93.6% (inactive).
Regarding `O=C(COc1ccc2ccccc2c1Br)N1CCCC1`, the “viability” value was 107% (inactive).
Consider `C=CC(=O)Oc1ccc(N2Cc3ccccc3C2=O)cc1`, for which the “viability” value is 105% (inactive).
Under `CCOC(=O)Cn1nc(/C=C/c2ccccc2)ccc1=O` stands 115% (inactive); under `O=C1NC(Cc2c[nH]c3ccccc23)C(=O)N1CCOc1ccccc1` (configuration not stated), 92.5% (inactive).
Regarding `CC(C)c1nnc(NC(=O)c2sc3ccccc3c2Cl)s1`, the “viability” value is 107% (inactive).
Under `CC(C)c1nnc(NC(=O)c2cc3cc(Br)ccc3oc2=O)s1` stands 90.6% (inactive).
For `N/C(=N\OC(=O)c1cccs1)c1ccccc1`, the “viability” value was 90.9% (inactive).
On to `O=C(N/N=C/C=C/c1ccccc1)c1cccs1`, for which the “viability” value was 120% (inactive).
For `O=C(OCC(=O)c1c[nH]c2ccccc12)c1ccc([N+](=O)[O-])s1`, the “viability” value is 92.8% (inactive).
Next, `CCOC(=O)c1c(C)[nH]c(C)c1C(=O)COC(=O)c1ccc([N+](=O)[O-])s1`: 83.1% (inactive).
On to `COC(=O)C1=C(N)OC2=C(C(=O)CC(C)(C)C2)C1c1cccnc1` (configuration not stated), for which the “viability” value is 101% (inactive).
In the case of `CC1(C)CC(=O)C2=C(C1)OC(N)=C([N+](=O)[O-])C2c1ccc(C#N)s1` (configuration not stated), the “viability” value is 108% (inactive).
Consider `COc1ccccc1NC(=O)CCN1CCN(c2ccc(Cl)cc2)CC1`, for which the “viability” value is 114% (inactive).
As to `O=[N+]([O-])c1ccc(CSc2nnc(-c3cccnc3)o2)cc1`, the “viability” value was 94.9% (inactive).
As for `CC1(c2nnc(-c3ccc(F)cc3)o2)CC(c2cccc(Cl)c2)=NO1` (configuration not stated), the “viability” value is 102% (inactive).
Take `COC(=O)CCn1c(C)cc(C(=O)COc2ccccc2C(N)=O)c1C`: the “viability” value was 70.3% (inactive).
As for `CCCNC(=O)c1ccc(COc2ccc(C)cc2)o1`, the “viability” value is 110% (inactive).
In the case of `CCOC(=O)C(C)Oc1ccc(OCc2ccccc2)cc1` (configuration not stated), the “viability” value was 77.2% (inactive).
Under `Cc1ccc(/C=C2\SC(N3CCCC3)=NC2=O)cc1` stands 91.7% (inactive).
Under `CCNC(=O)NC(=O)C(C)OC(=O)CCCSc1nc2ccccc2s1` (configuration not stated) stands 99.5% (inactive); under `O=[N+]([O-])c1ccc(Nc2ccccc2O)c2nonc12`, 79.9% (inactive).
As for `O=[N+]([O-])c1ccc(Nc2ccccc2)c2nonc12`, the “viability” value was 95.5% (inactive).
As to `CC1(c2nnc(-c3ccccc3)o2)CC(c2ccc(Cl)cc2)=NO1` (configuration not stated), the “viability” value was 112% (inactive).
Under `Cn1cccc1/C=N/NC(=O)c1ccncc1` stands 109% (inactive); under `C/C(=N/NC(=O)c1ccncc1)C1=C(O)CC(C)(C)CC1=O`, 120% (inactive); under `O=[N+]([O-])c1cncc([N+](=O)[O-])c1Nc1ccccc1Cl`, 70.5% (inactive).
Turning to `Cc1cccc(NC(=O)c2ccc(OC3CSC3)cc2)c1`, the “viability” value was 87.2% (inactive).
Under `O=C(N/N=C/c1ccc(OC(=O)c2cccs2)cc1)c1ccccn1` stands 88.1% (inactive); under `COc1ccc(Cc2nnc(SCc3ccc([N+](=O)[O-])cc3)o2)cc1`, 86.3% (inactive); under `O=C(OCC(=O)N1CCC(c2ccccc2)=N1)c1ccc([N+](=O)[O-])s1`, 85.2% (inactive).
Under `O=C(Nc1ccc2c(c1)CCC2)c1ccc(Br)o1` stands 74.3% (inactive).
Under `CC(OC(=O)c1ccc([N+](=O)[O-])s1)C(=O)NC1CCCCC1C` (configuration not stated) stands 90.2% (inactive); under `COc1cccc(NC(=O)c2ccc(Cn3cc([N+](=O)[O-])cn3)o2)c1`, 111% (inactive); under `CC(=O)c1ccc(NC(=O)CCc2ccc(C)o2)cc1`, 92.8% (inactive).
`CC(C)(C)C(=O)/C=C/Nc1ccccc1O`: the “viability” value was 102% (inactive).
Under `O=C(CC1CC2CCC1C2)NCc1cccs1` (configuration not stated) stands 100% (inactive); under `O=C(OCC(=O)N1CCc2ccccc2C1)c1cccc([N+](=O)[O-])c1`, 121% (inactive); under `O=C(CCS(=O)(=O)c1ccc(Cl)cc1)Oc1ccc2c(c1)OCO2`, 110% (inactive).
Next, `CCc1cc(C=NC2CCCCC2)c(O)s1`: 82.6% (inactive); `Cc1ccc(CSc2nnc(-c3cccnc3)o2)cc1`: 105% (inactive).
Under `Cc1ccccc1C1=N/C(=C/c2cccnc2)C(=O)O1` stands 102% (inactive).
For `CCCc1nnc(NC(=O)c2cc3ccccc3oc2=O)s1`, the “viability” value was 108% (inactive).
Next, `COc1cc(OC)c2c(OC)cccc2n1`: 107% (inactive); `CC(NC(=O)c1cc2ccccc2oc1=O)c1ccccc1` (configuration not stated): 110% (inactive).
Under `Cc1ccc(C(C)NC(=O)c2cc3ccccc3oc2=O)cc1C` (configuration not stated) stands 102% (inactive); under `CCCc1cc(C(=O)Nc2cccc(C(C)=O)c2)no1`, 120% (inactive).
For the compound `Cc1cc(OCC(=O)Nc2ccncc2)ccc1Br`, the “viability” value was 119% (inactive).
As to `CSC1=N/C(=C\c2ccc3c(c2)OCO3)C(=O)S1`, the “viability” value is 116% (inactive).
`COc1ccc2c(c1)sc(=N)n2C`: the “viability” value is 74.8% (inactive).
Under `Cc1ccc(NC(=O)C2COc3ccccc3O2)nc1` (configuration not stated) stands 94.7% (inactive).
Next, `O=C(Nc1nnc(C2=COCCO2)o1)c1ccc(F)cc1`: 81.9% (inactive); `COc1ccc(C(=O)Nc2nnc(C3=COCCO3)o2)cc1`: 105% (inactive); `CCCn1c(CNc2ccccc2O)nc2ccccc21`: 75.4% (inactive).
Under `O=c1oc2ccccc2c(Nc2ccccc2O)c1[N+](=O)[O-]` stands 93.7% (inactive).
For the compound `Clc1ccc(OC2CCN(Cc3nc(CC4CC4)no3)CC2)cc1`, the “viability” value was 90% (inactive).
In the case of `CCCCOc1ccc(-c2nnn(C(C)C(=O)OCC)n2)cc1` (configuration not stated), the “viability” value is 105% (inactive).
Next, `CCOC(=O)c1sc(NC(=O)CCN2CC(C)OC(C)C2)c(C(=O)OCC)c1C` (configuration not stated): 82.6% (inactive); `CCc1nonc1NC(=O)COc1ccc(Cl)c(C)c1`: 126% (inactive).
